Assay [1] concerns the target Glucocorticoid receptor (Homo sapiens) (UniProt P04150). Briefly: qHTS assay for small molecule agonists of glucocorticoid receptor signaling (AID 588532; active = well fitted curve in the direction sought with a large enough effect in the signal ratio, with a control signal flat; the % refers to the signal ratio;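 note: 100% = dexamethasone at 0.1 µM and 0% = DMSO only wells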). The following applies: HeLa MMTV-bla, beta-lactamase ratio, agonist, 18 h; stronger effect = higher value; percent of dexamethasone control, DMSO zero. The method in brief: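 Quantitative HTS using CellSensor MMTV-bla HeLa cells in charcoal/dextran-treated serum; compounds tested up to 92 uM. After 18 h at 37 C, CCF4 dye reported reporter induction.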
For orientation: qHTS replaces the single test concentration by a dilution series.

Assay [2] has as its target Peroxisome proliferator-activated receptor gamma (Homo sapiens) (UniProt P37231). Kind of assay: qHTS assay for small molecule agonists of peroxisome proliferator-activated receptor gamma signaling (AID 588536; active = well fitted curve in the direction sought with a large enough effect in the signal ratio, with a control signal flat, not every such curve was filed as active; the % refers to the signal ratio). The method in brief: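 Using GeneBLAzer HEK293 cells, response was quantified by CCF4 fluorescence and normalized between basal DMSO (0%) and rosiglitazone 2 uM (100%); curves yielded half-maximal stimulation concentration and efficacy.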

Assay [3] has as its target Vitamin D3 receptor (Homo sapiens) (UniProt P11473). Kind of assay: qHTS assay for small molecule antagonists of vitamin D receptor signaling (AID 588541; calls by dose curve;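 note: receptor activated by calcitriol during compound treatment; series mostly up to about 77 µM; % is set by controls: 0 for no effect and ±100 for the full control effect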). The method in brief: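 Antagonist-mode beta-lactamase reporter assay: HEK293T VDR-UAS-bla cells were exposed to titrated compound alongside 1-alpha,25-dihydroxyvitamin D3 at 3 nM final for 16 h. Values were normalized to the 50 nM agonist control and DMSO basal, with IC50 and efficacy from Hill equation fits.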

For assay [4] the target is unchanged. Briefly: qHTS assay for small molecule agonists of vitamin D receptor signaling (AID 588543; calls by dose curve). The procedure, abridged: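 Reporter cells (HEK293T, VDR-UAS-bla) were seeded in medium with 2% charcoal-stripped serum and incubated 5 h, then compounds in concentration series were added for 16 h at 37 °C. Stimulation was scaled between DMSO basal and 50 nM 1α,25-dihydroxyvitamin D3.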

Assay [5] can be described thus: qHTS assay for small molecule agonists of retinoid X receptor alpha signaling (AID 588544). The settings on record: HEK293T RXRa-UAS-bla, beta-lactamase reporter, 18 h; 530 nm emission.
Assay [6] addresses Thyroid hormone receptor beta (Homo sapiens) (UniProt P10828). Kind of assay: qHTS assay for small molecule agonists of thyroid hormone receptor beta signaling (AID 588545; calls by dose curve;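 note: 0% = DMSO only and 100% = 10 nM T3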). The procedure, abridged: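 TR-UAS-bla GripTite HEK 293 cells (2500/well, medium with 2% charcoal/dextran FBS) were treated in agonist mode for 18 h at 37 C, titrated. Beta-lactamase was read by CCF4 ratio after 2 h; normalized to 10 nM T3 (100%) and DMSO, Hill-fitted for EC50 and efficacy.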

A short description of assay [7]: qHTS assay for small molecule antagonists of retinoid X receptor alpha signaling (AID 588546; active = well fitted inhibition curve with a large enough effect in the signal ratio, with a control signal flat, not every such curve was filed as active; the % refers to the signal ratio;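 note: cells stimulated with 9-cis-retinoic acid as agonist; % is set by controls: 0 for no effect and ±100 for the full control effect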). The following applies: HEK293T RXRa-UAS-bla, beta-lactamase ratio, antagonist mode; measured here: W530 green channel, cytotoxicity proxy. The procedure, abridged:
(§1)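 Beta-lactamase reporter inhibition, read as CCF4 fluorescence ratio (ex 405, em 460/530 nm) after 2 h at RT. HEK293T UAS-bla cells, 2500/well, were stimulated with 9-cis-RA at 500 or 100 nM final alongside test compound for 18 h at 37 C.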

Assay [8] deals with Retinoic acid receptor RXR-alpha (Homo sapiens) (UniProt P19793). Described as above. The following applies: HEK293T RXRa-UAS-bla, beta-lactamase ratio, antagonist mode. The method in brief: as §1
Sequence of Retinoic acid receptor RXR-alpha (Homo sapiens) (P19793 whole entry, looked up): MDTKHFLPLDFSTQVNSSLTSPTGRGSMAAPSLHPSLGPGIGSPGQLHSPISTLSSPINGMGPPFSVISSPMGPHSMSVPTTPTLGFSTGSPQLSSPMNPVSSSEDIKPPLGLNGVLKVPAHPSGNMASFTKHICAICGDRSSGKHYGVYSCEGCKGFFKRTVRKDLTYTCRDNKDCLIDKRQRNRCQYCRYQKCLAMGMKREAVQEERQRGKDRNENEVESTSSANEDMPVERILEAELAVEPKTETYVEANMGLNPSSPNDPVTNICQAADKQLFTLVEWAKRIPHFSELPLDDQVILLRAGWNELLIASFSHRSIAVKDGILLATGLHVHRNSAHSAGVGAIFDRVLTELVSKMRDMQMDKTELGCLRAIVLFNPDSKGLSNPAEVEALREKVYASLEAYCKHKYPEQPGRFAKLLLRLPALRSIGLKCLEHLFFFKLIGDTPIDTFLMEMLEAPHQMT
The target of assay [9] is Voltage-gated inwardly rectifying potassium channel KCNH2 (Homo sapiens) (UniProt Q12809). Briefly: qHTS Assay for Small Molecule Inhibitors of the Human hERG Channel Activity (AID 588834).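 Note: top concentration of the series differs between compounds; % is set by controls: 0 for no effect and ±100 for the full control effect; lower thallium flux fluorescence means stronger hERG block; nearly all actives have a fitted effect of over 50% in size.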 The procedure, abridged:
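Step 1: BacMam hERG transduction of U2OS, 4 hrs RT. Step 2: overnight 37 °C, plate 2000 cells/well, 4 hr. Step 3: FluxOR load, compound 10 min, stimulate, read fluorescence.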

Assay [10] in a line: S16 Schwann cell viability assay (CellTiter-Glo assay) (AID 624031).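 Note: cellular ATP luminescence as a viability measure; series mostly up to about 58 µM; plate controls were DMSO-treated cells for no effect and cell-free wells for full effect; nearly all actives have a fitted effect of over 70% in size.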 The method in brief:
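This viability control uses native rat S16 Schwann cells grown in DMEM plus 10% FBS. After a 24 h compound treatment at 37 °C, CellTiter-Glo luminescence reports ATP content, scaled against DMSO-treated and cell-free wells.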
On the technique in general: In ATP-based viability assays light output follows the ATP content of the culture.

Assay [11] deals with Glucocorticoid receptor (Homo sapiens) (UniProt P04150). Briefly: qHTS assay for small molecule antagonists of glucocorticoid receptor signaling (AID 588533; active = well fitted inhibition curve with a large enough effect in the signal ratio, with a control signal flat, not every such curve was filed as active; the % refers to the signal ratio;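 note: cells stimulated with 2 nM dexamethasone as agonist; % is set by controls: 0 for no effect and ±100 for the full control effect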). The method in brief: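 Antagonist-mode qHTS: compound titrations added to GRE-bla HeLa cells, then dexamethasone 2 nM final; 18 h, 37 C. CCF4 FRET fluorescence normalized to dexamethasone and DMSO; IC50 from Hill fit.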
Sequence of Glucocorticoid receptor (Homo sapiens) (P04150 whole entry, looked up): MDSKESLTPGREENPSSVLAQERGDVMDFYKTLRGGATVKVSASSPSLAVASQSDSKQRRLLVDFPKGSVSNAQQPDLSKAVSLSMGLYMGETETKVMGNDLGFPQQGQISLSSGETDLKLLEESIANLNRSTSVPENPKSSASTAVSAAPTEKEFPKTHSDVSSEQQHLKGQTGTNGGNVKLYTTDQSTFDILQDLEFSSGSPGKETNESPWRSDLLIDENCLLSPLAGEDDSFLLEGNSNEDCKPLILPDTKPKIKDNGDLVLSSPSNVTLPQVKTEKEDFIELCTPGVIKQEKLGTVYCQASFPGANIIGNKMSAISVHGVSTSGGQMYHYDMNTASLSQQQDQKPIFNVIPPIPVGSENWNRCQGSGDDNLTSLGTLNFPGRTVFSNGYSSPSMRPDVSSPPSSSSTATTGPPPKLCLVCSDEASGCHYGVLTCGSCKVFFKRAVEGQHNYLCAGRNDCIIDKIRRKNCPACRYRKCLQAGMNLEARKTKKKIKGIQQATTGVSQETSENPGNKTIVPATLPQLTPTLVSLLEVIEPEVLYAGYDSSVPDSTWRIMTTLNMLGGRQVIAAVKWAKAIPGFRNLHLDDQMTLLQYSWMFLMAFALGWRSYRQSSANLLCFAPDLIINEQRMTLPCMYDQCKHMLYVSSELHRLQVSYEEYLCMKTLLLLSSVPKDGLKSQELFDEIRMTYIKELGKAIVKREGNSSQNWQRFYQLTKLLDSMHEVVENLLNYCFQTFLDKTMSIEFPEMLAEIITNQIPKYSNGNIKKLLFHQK

The nature of assay [12]: qHTS assay for small molecule antagonists of peroxisome proliferator-activated receptor delta signaling (AID 588535; active = well fitted inhibition curve with a large enough effect in the signal ratio, with a control signal flat, not every such curve was filed as active; the % refers to the signal ratio;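 for max response: cells co-treated with a PPAR-delta agonist as stimulator during compound exposure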). The settings on record: HEK293T PPARd-UAS-bla, beta-lactamase FRET ratio, 18 h; 460 nm channel. The method in brief: (§2)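 Antagonist-mode qHTS using GeneBLAzer PPAR-delta-UAS-bla HEK293T cells; compound exposure 18 hrs at 37 C over a titration. Ratiometric CCF4 fluorescence at 460/530 nm; concentration-response points fitted to the Hill equation.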

The target of assay [13] is Peroxisome proliferator-activated receptor delta (Homo sapiens) (UniProt Q03181). The description is as above. The procedure, abridged: as §2
The target of assay [14] is Peroxisome proliferator-activated receptor gamma (Homo sapiens) (UniProt P37231). Kind of assay: qHTS assay for small molecule antagonists of peroxisome proliferator-activated receptor gamma signaling (AID 588537; active = well fitted inhibition curve with a large enough effect in the signal ratio, with a control signal flat, not every such curve was filed as active; the % refers to the signal ratio;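 note: reporter cells co-stimulated with 50 nM rosiglitazone agonist during compound treatment; % of control where 0% means no effect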). The method in brief:
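Cell-based beta-lactamase assay; GW9662 served as the antagonist control. Stimulation used rosiglitazone, final 50 nM, 16 h, 37 C.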

Assay [15] addresses Thyroid hormone receptor beta (Homo sapiens) (UniProt P10828). Kind of assay: qHTS assay for small molecule antagonists of thyroid hormone receptor beta signaling (AID 588547; active = well fitted inhibition curve with a large enough effect in the signal ratio, with a control signal flat, not every such curve was filed as active; the % refers to the signal ratio;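 note: cells stimulated with 0.4 nM T3 agonist during compound exposure; series mostly up to about 77 µM; % is set by controls: 0 for no effect and ±100 for the full control effect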). The settings on record: TR-UAS-bla HEK293, beta-lactamase ratio, antagonist mode, 18 h. The procedure, abridged: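 Inhibition of T3-driven (0.4nM final) beta-lactamase reporter activity was measured over 0.59 nM to 92 uM compound after 18 h at 37 C. The cells were GripTite HEK293 TR-UAS-bla in charcoal/dextran-stripped serum, with CCF4 ratio read-out and IC50 from Hill fits.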

Assay [16] concerns the target Luciferin 4-monooxygenase (Photinus pyralis) (UniProt P08659). Briefly: Biochemical firefly luciferase enzyme assay for NPC (AID 624030).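 Note: purified P. pyralis luciferase at 10 nM with luciferin and ATP substrate; series mostly up to about 59 µM; 0% = DMSO and -100% = full luciferase inhibition by PTC124 control; nearly all actives have a fitted effect of over 70% in size.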 The method in brief:
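Direct inhibition of firefly luciferase enzyme (10 nM final, 50 mM Tris Acetate) assessed by luminescence within 5 minutes. Percent activity scaled between DMSO and PTC124 positive control, with concentration-effect curves classified by fit quality and response.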

Assay [17] in a line: S16 Schwann cell PMP22 intronic element firefly luciferase assay (AID 624032).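 Note: series mostly up to about 58 µM; plate controls were DMSO for no effect and PTC124 positive control mean for full effect; nearly all actives have a fitted effect of over 30% in size.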 The method in brief: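 Luciferase reporter of PMP22 intronic-element expression in stably transfected S16 rat Schwann cells, read by ONE-Glo luminescence after 24 h compound exposure at 37 C. Activity scaled between DMSO (0%) and positive-control PTC124; concentration-effect curves quality-classified.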

Assay [18] concerns the target Androgen receptor (Homo sapiens) (UniProt P10275). Kind of assay: qHTS assay for small molecule agonists of androgen receptor signaling (AID 588515; active = well fitted curve in the direction sought with a large enough effect in the signal ratio, with a control signal flat; the % refers to the signal ratio; note: % is set by controls: 0 for no effect and ±100 for the full control effect). The settings on record: AR-UAS-bla HEK293, beta-lactamase ratio, agonist 16 h; stronger effect = higher value. The method in brief:
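Stimulation of an AR-responsive β-lactamase reporter in GripTite HEK293 cells was measured after 16 h compound exposure at 37 °C, via CCF4 fluorescence after 2 h RT. EC50 from Hill fits, normalized to R1881 at 30 nM.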

Assay [19] has the same target. Briefly: qHTS assay for small molecule antagonists of androgen receptor signaling (AID 588516; active = well fitted curve in the direction sought with a large enough effect in the signal ratio, with a control signal flat, not every such curve was filed as active; the % refers to the signal ratio; note: % is set by controls: 0 for no effect and ±100 for the full control effect). The method in brief: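 Cells were plated and incubated 5 h, compounds added in titration, then R1881 (10 nM final) as agonist. After 16 h at 37 C, CCF4 substrate was loaded for 2 h at room temperature and fluorescence measured.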

From PubChem BioAssay (NCATS) come the findings set out here.

Results filed as inconclusive are left out. Activity calls are given as the source filed them. Unless noted, calls come from the whole dose curve; as a rule, active = well fitted curve in the direction sought with a large enough effect; inconclusive = small, poorly fitted or top-dose-only effect, or another doubt; inactive = no such curve, though single readings can be large; an effect the other way counts as inactive or inconclusive.

Sequence of Peroxisome proliferator-activated receptor gamma (Homo sapiens) (P37231 whole entry, looked up): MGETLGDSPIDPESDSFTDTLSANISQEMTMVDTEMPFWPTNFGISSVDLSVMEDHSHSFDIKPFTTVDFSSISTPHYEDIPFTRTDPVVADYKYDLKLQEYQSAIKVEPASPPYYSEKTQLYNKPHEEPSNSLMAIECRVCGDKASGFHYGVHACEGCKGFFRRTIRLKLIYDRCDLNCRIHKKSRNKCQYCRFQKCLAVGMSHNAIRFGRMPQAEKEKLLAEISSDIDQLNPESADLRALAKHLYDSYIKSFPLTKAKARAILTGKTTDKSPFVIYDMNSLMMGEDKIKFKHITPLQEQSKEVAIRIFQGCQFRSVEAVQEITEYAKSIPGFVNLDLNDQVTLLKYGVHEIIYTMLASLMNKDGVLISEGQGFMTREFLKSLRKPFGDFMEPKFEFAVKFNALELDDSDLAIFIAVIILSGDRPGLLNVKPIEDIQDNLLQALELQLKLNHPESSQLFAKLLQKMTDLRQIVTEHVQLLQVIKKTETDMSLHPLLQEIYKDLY
Sequence of Voltage-gated inwardly rectifying potassium channel KCNH2 (Homo sapiens) (Q12809 whole entry, looked up): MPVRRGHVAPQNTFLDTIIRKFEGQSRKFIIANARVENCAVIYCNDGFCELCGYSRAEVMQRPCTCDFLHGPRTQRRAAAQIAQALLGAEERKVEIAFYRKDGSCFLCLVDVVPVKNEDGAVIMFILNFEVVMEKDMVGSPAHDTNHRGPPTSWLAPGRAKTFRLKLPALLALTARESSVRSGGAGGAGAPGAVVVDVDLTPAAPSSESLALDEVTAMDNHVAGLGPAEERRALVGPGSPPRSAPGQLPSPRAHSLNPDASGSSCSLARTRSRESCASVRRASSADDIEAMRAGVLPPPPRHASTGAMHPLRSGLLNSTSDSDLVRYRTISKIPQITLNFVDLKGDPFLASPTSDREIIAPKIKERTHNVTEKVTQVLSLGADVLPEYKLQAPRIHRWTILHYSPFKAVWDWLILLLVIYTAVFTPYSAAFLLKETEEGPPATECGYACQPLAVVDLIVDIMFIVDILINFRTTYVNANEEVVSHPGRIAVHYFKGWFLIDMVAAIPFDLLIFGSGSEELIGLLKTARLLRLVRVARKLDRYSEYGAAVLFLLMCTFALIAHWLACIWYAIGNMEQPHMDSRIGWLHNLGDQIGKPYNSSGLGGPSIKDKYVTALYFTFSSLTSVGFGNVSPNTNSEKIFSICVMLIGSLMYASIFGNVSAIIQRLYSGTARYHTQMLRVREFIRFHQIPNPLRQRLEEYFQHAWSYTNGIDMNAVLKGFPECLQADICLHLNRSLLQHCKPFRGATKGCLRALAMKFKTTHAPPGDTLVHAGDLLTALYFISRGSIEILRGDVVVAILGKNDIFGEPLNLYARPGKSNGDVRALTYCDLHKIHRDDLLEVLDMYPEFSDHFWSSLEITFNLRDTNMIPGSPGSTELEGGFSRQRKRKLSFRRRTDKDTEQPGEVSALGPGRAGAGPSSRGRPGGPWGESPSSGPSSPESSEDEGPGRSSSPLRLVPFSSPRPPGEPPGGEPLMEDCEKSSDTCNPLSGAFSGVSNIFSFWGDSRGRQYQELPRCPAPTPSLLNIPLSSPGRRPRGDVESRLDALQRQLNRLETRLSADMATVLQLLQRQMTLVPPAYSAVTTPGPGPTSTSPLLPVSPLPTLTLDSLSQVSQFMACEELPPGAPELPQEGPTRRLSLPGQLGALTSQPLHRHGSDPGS
Sequence of Vitamin D3 receptor (Homo sapiens) (P11473 whole entry, looked up): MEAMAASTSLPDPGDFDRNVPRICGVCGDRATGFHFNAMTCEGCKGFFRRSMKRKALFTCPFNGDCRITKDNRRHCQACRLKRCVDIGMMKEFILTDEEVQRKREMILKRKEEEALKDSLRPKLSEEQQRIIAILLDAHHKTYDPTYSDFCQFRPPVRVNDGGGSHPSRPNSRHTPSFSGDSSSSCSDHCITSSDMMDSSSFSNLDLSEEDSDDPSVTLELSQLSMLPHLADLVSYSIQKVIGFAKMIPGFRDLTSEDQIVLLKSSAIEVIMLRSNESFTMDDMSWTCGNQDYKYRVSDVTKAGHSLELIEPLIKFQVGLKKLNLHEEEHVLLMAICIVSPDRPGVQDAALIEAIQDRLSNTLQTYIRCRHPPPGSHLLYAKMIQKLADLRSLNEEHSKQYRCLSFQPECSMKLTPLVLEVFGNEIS
Sequence of Thyroid hormone receptor beta (Homo sapiens) (P10828 whole entry, looked up): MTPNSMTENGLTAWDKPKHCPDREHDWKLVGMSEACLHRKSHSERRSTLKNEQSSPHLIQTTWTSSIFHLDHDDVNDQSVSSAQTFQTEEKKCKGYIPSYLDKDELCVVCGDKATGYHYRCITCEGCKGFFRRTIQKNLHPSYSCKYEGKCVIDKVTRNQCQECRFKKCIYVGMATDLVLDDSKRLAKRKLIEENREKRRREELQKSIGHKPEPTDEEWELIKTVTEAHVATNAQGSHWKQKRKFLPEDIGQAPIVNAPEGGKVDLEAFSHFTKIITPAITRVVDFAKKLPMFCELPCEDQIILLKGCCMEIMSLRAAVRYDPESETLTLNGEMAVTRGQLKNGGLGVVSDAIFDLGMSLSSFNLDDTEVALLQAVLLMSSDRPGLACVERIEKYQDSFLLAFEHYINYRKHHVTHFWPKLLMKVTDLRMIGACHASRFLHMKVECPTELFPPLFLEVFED
Sequence of Androgen receptor (Homo sapiens) (P10275 whole entry, looked up): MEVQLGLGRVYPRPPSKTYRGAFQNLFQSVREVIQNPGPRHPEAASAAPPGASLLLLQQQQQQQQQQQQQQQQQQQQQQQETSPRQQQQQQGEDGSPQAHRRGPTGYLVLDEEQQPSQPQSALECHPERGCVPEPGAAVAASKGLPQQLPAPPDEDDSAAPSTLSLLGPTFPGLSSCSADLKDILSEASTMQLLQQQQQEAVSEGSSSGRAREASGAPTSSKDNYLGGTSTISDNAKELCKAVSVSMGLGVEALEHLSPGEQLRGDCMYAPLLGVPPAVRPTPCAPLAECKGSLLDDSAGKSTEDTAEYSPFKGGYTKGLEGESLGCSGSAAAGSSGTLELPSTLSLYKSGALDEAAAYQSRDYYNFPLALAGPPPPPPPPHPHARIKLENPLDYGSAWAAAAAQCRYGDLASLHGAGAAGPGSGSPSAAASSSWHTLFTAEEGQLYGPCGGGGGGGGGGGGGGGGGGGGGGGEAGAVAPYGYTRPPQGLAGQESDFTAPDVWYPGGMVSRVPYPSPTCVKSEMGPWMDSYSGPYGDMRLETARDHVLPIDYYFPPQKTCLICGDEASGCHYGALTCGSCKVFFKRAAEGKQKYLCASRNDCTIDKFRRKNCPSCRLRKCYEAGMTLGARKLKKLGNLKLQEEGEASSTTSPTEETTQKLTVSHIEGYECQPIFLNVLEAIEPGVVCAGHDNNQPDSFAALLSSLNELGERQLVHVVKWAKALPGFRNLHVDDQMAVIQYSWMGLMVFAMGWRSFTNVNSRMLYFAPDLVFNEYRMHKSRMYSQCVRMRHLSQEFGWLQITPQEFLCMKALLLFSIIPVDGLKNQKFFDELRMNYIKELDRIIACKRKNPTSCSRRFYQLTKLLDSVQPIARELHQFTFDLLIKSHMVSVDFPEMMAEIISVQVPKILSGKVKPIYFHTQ

For the compound `CCCCOC(=O)c1ccc(N)cc1`, the activation in assay [1] is -4.26% (inactive). For the same compound, the compound was called inactive in [2], in assay [3], in assay [4], in assay [6] and in [10]. Further, the max response in [5] was 8.21%; in assay [7] it was -1.8%; in assay [8] it was -25.6% (inactive). In assay [9], the Potency result is “inactive”.
With `Cc1cc(O)cc(C)c1Cl`, the result in [11], in assay [13], in assay [2], in [14], in [6] and in assay [10] was inactive. Also, the max response in [12] is 24.1%; in [5], -3.04%; in assay [7], -7.57%; in assay [8], 1.2% (inactive). Besides, the activity change % (negative = inhibition) in [15] was 6.71% (inactive). Moreover, the Potency result in [9], in assay [16] and in [17] was “inactive” each time.
Turning to `COc1ccc(O)cc1`, the activation in assay [18] is -4.19% (inactive); in [1] it was -2.84% (inactive). Also, the compound was classed as inactive in [19], in [11], in assay [13], in assay [3], in assay [4] and in [6]. Moreover, in assay [10], the result was inactive. The max response in [12] is 3.48%; in [5] it was -5.99%; in assay [7], -9.24%; in assay [8], -8.57% (inactive). For the same compound, the Potency result in [9], in assay [16] and in assay [17] was “inactive” throughout.
As to `CC1CC(OC(=O)c2ccccc2O)CC(C)(C)C1` (configuration not stated), the activation in [1] was 2.49% (inactive). The call in [11], in [13], in assay [2], in assay [6] and in assay [10] was inactive. The max response is 23.9% in [12], -9.52% in assay [7] and 14.2% (inactive) in [8]. Further, in [15], the activity change % (negative = inhibition) was -8.08% (inactive). For the same compound, the Potency entry in [17] is “inactive”.
`Cc1c(C(=O)NCCO)[n+](=O)c2ccccc2n1[O-]`: the compound was called inactive in assay [19], in assay [11], in assay [13], in [2], in assay [3] and in assay [6]. Besides, the result in assay [10] was inactive. In addition, the activation in assay [1] was 0.345% (inactive). For the same compound, the max response in [12] was -20%; in assay [5], -9.58%; in assay [7] it was -9.28%; in assay [8] it was -2.52% (inactive). In [15], the activity change % (negative = inhibition) was -3.26% (inactive). The Potency result in assay [9], in assay [16] and in [17] was “inactive” in each case.
In the case of `CCCC(O)C(CC)CO` (configuration not stated), the max response in [12] was 2.27%; in assay [5], -0.667%; in assay [7], -4.1%; in assay [8] it was 8.72% (inactive). Besides, the call in assay [13], in [2], in assay [6] and in assay [10] was inactive. Further, the activity change % (negative = inhibition) in [15] was 10.7% (inactive). Besides, in assay [16], the Potency result was “inactive”.
For the compound `O=C(O)[C@@H]1[C@H]2C[C@H]3c4[nH]c5ccccc5c4CCN3C[C@@H]2CC[C@@H]1O`, the Potency result in assay [9] was “inactive”.
As for `OC[C@@H](O)[C@@H](O)[C@H](O)[C@H](O)CO`, the compound was called inactive in [2], in assay [14], in [3], in assay [4], in assay [6] and in [10]. For the same compound, the max response in assay [5] is -0.766%; in [7], -16.3%; in assay [8], 13.9% (inactive). In addition, the activity change % (negative = inhibition) in [15] was -14.9% (inactive). In assay [16], the Potency result was “inactive”.
In the case of `C=CCNC(N)=S`, the max response was 13.5% in assay [12], 14.7% in assay [5], -1.13% in assay [7] and -16.9% (inactive) in [8]. The compound was classed as inactive in [13], in assay [2], in assay [3], in assay [4], in [6] and in assay [10]. The activity change % (negative = inhibition) in [15] was -17.1% (inactive). In addition, the Potency entry in assay [9], in assay [16] and in assay [17] was “inactive” throughout.
For the compound `CC(=O)NS(=O)(=O)c1ccc(N)cc1`, the activation in assay [1] was -1.25% (inactive). The call in assay [11], in [13], in assay [3], in assay [4], in assay [6] and in [10] was inactive. Also, the max response was 26.9% in assay [12], -19.7% in assay [5], -14.4% in assay [7] and 16.1% (inactive) in assay [8]. Also, the activity change % (negative = inhibition) in assay [15] is -0.298% (inactive). In addition, the Potency result in assay [16] and in assay [17] was “inactive” throughout.
